According to PubChem BioAssay AID493170 (National Center for Advancing Translational Sciences (NCATS), 2011):
Records with an inconclusive call do not appear. Where a call stands in place of a potency, no number is given. Calls of active or inactive are those of the source. The call rests on the fitted dose curve; in most records, active means well fitted inhibition curve with a large enough effect; inconclusive means small, poorly fitted or top-dose-only effect, or effect the other way; inactive means flat fitted curve, though single readings scatter.
Further: nearly all actives have a fitted effect of over 50% in size.
Potency means the concentration at half of the fitted maximal effect.

Each compound was assayed against Ubiquitin carboxyl-terminal hydrolase 2 (Homo sapiens) (UniProt O75604) (assay: Ub-rhodamine 110 based assay for inhibitors Ubiquitin-specific Protease USP2a). Conditions: USP2a Ub-rhodamine110 cleavage, fluorescence; series mostly up to 38.3 µM.
Sequence of Ubiquitin carboxyl-terminal hydrolase 2 (Homo sapiens) (O75604 whole entry, looked up): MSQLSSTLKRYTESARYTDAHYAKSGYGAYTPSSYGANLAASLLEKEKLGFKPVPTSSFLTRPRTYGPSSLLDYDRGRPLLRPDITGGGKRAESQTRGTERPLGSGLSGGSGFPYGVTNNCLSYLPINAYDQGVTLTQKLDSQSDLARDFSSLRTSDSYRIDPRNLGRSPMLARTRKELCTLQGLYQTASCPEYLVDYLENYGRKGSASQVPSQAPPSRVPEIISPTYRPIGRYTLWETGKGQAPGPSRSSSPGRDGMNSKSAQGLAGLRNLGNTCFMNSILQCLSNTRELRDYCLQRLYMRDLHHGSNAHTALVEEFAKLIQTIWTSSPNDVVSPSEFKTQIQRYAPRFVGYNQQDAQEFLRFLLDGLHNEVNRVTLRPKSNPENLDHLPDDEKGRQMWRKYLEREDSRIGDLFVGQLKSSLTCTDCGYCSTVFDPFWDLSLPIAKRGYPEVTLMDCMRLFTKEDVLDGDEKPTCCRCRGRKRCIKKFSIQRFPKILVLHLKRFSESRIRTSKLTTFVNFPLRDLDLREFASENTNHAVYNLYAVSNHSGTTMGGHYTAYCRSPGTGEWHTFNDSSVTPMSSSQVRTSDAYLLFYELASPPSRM
Text: NIH Molecular Libraries Probe Centers Network [MLPCN] NIH Chemical Genomics Center [NCGC] MLPCN Grant: XO1-MH079852-01 PI Name: Nicholson, Ben. Progenra Inc, Malvern, PA NCGC Assay Overview: Homeostasis of cellular proteins is maintained through a combination of synthesis and degradation. The pathway that accounts for the majority of protein degradation is the ubiquitin-proteasomal pathway. Ubiquitin (Ub) is highly conserved in all cells and the generation of a multi-Ub chain typically targets proteins for degradation by the proteasome. However, ubiquitination is highly reversible and dynamic. Deubiquitination, the reverse process, is catalyzed through the action of enzymes referred to as isopeptidases or deubiquitinating enzymes (DUBs). This group of enzymes is collectively responsible for maintaining adequate pools of free ubiquitin and regulating the ubiquitination status of cellular proteins. The class of DUBs referred to as the ubiquitin-specific proteases (USP) family functions endoproteolytically to cleave Ub chains from a wide range of protein substrates. USP2a deubiquitinates fatty acid synthase (FASN) which has recently been identified as an emerging oncology target. To identify inhibitors of USP2a a cell-free assay was employed. This assay measures cleavage of a profluorescent substrate (Ub-Rhodamine 110; Boston Biochem Cat#: U-555) by USP2a. The assay gives a fluorescent read-out at excitation/emission wavelengths of 485/531. The USP2a enzyme was provided by Progenra, Inc. licensed for sale by LifeSensors, Inc.
NCGC Assay Protocol: The assay buffer, prepared fresh at the day of the assay, contains 20mM Tris-HCl pH 8.0, 2mM CaCl2, 2mM beta-Mercaptoethanol, 0.05% CHAPS. 3uL of 10 nM (5 nM final) USP2a, was dispensed into a medium-binding black solid Kalypsys 1,536 well plate using the Kalypsys dispenser. The assay plate was then pinned with 23nL compounds in DMSO with a Kalypsys pintool in columns 5-48 (0.3% final DMSO concentration). The negative control was buffer/DMSO only in column 3. The assay plate is incubated at RT for 30min. Subsequently, 3uL of 300 nM Ub-Rhod110 (150 nM final) was dispensed into the plate using a Kalypsys dispenser. Plates were read after every minute for 7 min on a ViewLux (Perkin Elmer) plate reader using the following wavelengths: Ex 485nm /Em 531nm. Data were normalized to the AC100 inhibition (buffer alone). Concentration-response curves were fitted to the normalized data and the concentration-response curves were then classified based on curve quality (r2), response magnitude and degree of measured activity. The time zero reading was used to flag fluorescence artifacts.
With `CC(C(=O)Nc1ccc(C(=O)O)c(O)c1)N1C(=O)/C(=C\c2ccco2)SC1=S` (stereo not given) the Potency was 10 µM (active). With `Cn1c(C(=O)NCCCN2CCN(c3ccccc3F)CC2)cc2c(=O)n(C)c3ccccc3c21` the Potency was “inactive”. `COC(=O)c1c(N2C(=O)CCC2=O)sc2c1CCCC2` was tested, and the Potency was “inactive”. For `CC1CCCCC1NC(=O)CSCC(=O)O` (stereo not given), the Potency was “inactive”. With `Cc1cccc(NCc2nc(-c3ccccc3)no2)c1` the Potency was “inactive”. For `Cc1cc(C(=O)NCc2ccco2)on1`, the Potency was “inactive”. In the case of `Cc1ccc(N=C2NC(=O)/C(=C/C=C/c3ccco3)S2)cc1C`, the Potency is reported as 5.01 µM (active). For `CCOc1ccccc1C(=O)NC1CC2CCCC(C1)N2C1CC1` (stereo not given), the Potency was “inactive”. For `O=C(Cc1ccc(S(=O)(=O)N2CCOCC2)s1)Nc1nc2c(s1)CCCC2`, the Potency was 6.31 µM (active). `O=C(Nc1ccc(Nc2ccncc2)cc1)c1ccc(Nc2ccnc3ccc([N+](=O)[O-])cc23)cc1` was tested, and the Potency was 7.08 µM (active). In the case of `O=C(C[n+]1ccc(C(=O)N/N=C/c2ccc(OCc3ccccc3)cc2)cc1)c1ccccc1`, the Potency is reported as 8.91 µM (active). In the case of `Cc1n[nH]c(C)c1S(=O)(=O)N1CCCC(C(=O)NC2CCCc3ccccc32)C1` (stereo not given), the Potency is reported as “inactive”. With `COc1ccc(O)c(-c2cc(-c3ccc(F)cc3)n[nH]2)c1` the Potency was “inactive”. In the case of `CCCOc1ccc(-c2nc(C#N)c(N3CCN(CC)CC3)o2)cc1`, the Potency is reported as “inactive”. For `CCc1cc2c(=O)c(-c3nc4ccccc4n3C)coc2c(CN2CCCCC2C)c1O` (stereo not given), the Potency was “inactive”. `CCNc1sc(C(=O)c2cccs2)c(N)c1-c1nc2ccccc2s1` was tested, and the Potency was “inactive”. For `CSCCC(NC(=O)c1cc(C(C)(C)C)oc1C)C(=O)O` (stereo not given), the Potency was “inactive”. `COC(=O)N/N=C\c1cc(Br)ccc1OCc1ccccc1` was tested, and the Potency was “inactive”. `O=C(NC12CC3CC(CC(C3)C1)C2)C1=COCCO1` was tested, and the Potency was “inactive”. For `C=CCSC1=N/C(=C\C=C\c2ccco2)C(=O)S1`, the Potency was 10 µM (active). `C[C@@H]1CN([C@H](C)CO)C(=O)Cc2cc(NS(=O)(=O)c3ccc(Cl)cc3)ccc2O[C@H]1CN(C)Cc1ccc(C(F)(F)F)cc1` was tested, and the Potency was 10 µM (active). For `Cc1c(C(=O)NCc2c(F)cc(F)cc2F)oc2ccc(S(=O)(=O)N3CCOCC3)cc12`, the Potency was “inactive”. For `C#CCOCCOCCOCCNc1nc(N2CCN(C(=O)CCCCCCCCCCNC(=O)Cn3cc(CCCCCN)nn3)CC2)nc(N2CCN(C(=O)CCCCCCCCCCNC(=O)[C@H]([C@@H](C)CC)n3cc(CCCCCN)nn3)CC2)n1`, the Potency was “inactive”. With `O=C(CCNc1cccc(Cl)c1)c1ccco1` the Potency was “inactive”. For `COCCn1c(SCC(=O)Nc2cc(C)on2)nnc1-c1ccccc1`, the Potency was “inactive”. In the case of `CCCn1nnc(NC(=O)c2cccc(OCC(C)C)c2)n1`, the Potency is reported as “inactive”. `O=C(Nc1ccc2c(c1)OCO2)NC1(C(F)(F)F)Oc2ccccc2O1` was tested, and the Potency was “inactive”. For `O=C(CSc1nccc(=O)[nH]1)N1N=C2/C(=C/c3ccco3)CCCC2C1c1ccco1` (stereo not given), the Potency was 10 µM (active). In the case of `CCOC(=O)c1c(C)n(-c2ccc(C)cc2)c2ccc(OCC(O)CN3CCN(C)CC3)cc12` (stereo not given), the Potency is reported as “inactive”. For `O=[N+]([O-])c1ccc(Sc2nnnn2-c2ccccc2)c(Cl)c1`, the Potency was “inactive”. In the case of `O=C(OCc1ccccc1)C1CCCN1C(=O)c1cccs1` (stereo not given), the Potency is reported as “inactive”. In the case of `NC(=O)c1c(NC(=O)CSc2nnc(-c3ccco3)n2-c2ccccc2)sc2c1CCC2`, the Potency is reported as 5.01 µM (active). For `CCOc1ccc(C=NNc2ccc(S(=O)(=O)Nc3ccccc3C(=O)O)cc2[N+](=O)[O-])cc1`, the Potency was 2.82 µM (active). With `CCc1nnc(NC(=O)CSc2nccn2-c2cccc(C)c2)s1` the Potency was “inactive”. `CN(C)C=Nc1ncc2c3ccccc3n(CCN(C)C)c2c1C#N` was tested, and the Potency was “inactive”. `O=S(=O)(NC1CCSc2ccccc21)c1ccccc1` (stereo not given) was tested, and the Potency was “inactive”. With `CC1CCN(CC(O)COc2cccc(F)c2)CC1` (stereo not given) the Potency was “inactive”. For `CCN1C(=O)C(NC(C)=O)c2cc(OC)ccc21` (stereo not given), the Potency was “inactive”. For `N#CCC(=O)Nc1ccc(C(=O)OCC(=O)NCc2ccc3c(c2)OCO3)cc1`, the Potency was 10 µM (active). With `CCC/C(O)=C1\C(=O)CC(C)(C)CC1=Nc1ccc(OC)cc1OC` the Potency was “inactive”.
